# Wnt act: activates Wnt/beta-catenin signaling in a reporter cell assay; activation, % at 9.35 µM; hit rate 1.2% among 300,000; AID 743398; activator, plate reader; in the data active = activation above about 30%, passing the limit was not always enough; inconclusive = no clear call, values can overlap the other calls
# esBAF inh: SWI/SNF esBAF complex inhibition. reporter increase, % at 12.5 µM. mouse ES cells, Bmi1-luciferase knock-in reporter, 24 h; 100% = twice the neutral-well signal. hit rate 2% among 350,000; in the data active = activation above about 40%; inconclusive = no clear call, values can overlap the other calls;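 note: a rise in the Bmi1 reporter signal indicates esBAF inhibition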
# ssDAF-12 act: activators of S. stercoralis DAF-12 nuclear receptor; hit rate 1% among 370,000; activation, % at 6.8 µM; HEK293 ssDAF-12/GRIP1 lit1-tk-luc reporter, luminescence; % of 3 µM dafachronic acid response;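 active = activation above the mean over all tested compounds plus 3 SD, cut at about 0.9% in these data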
# hcDAF12 agonist: activates DAF-12 receptor from parasite H. contortus. AID 652067. HEK293 hcDAF-12 lit1-tk-luc reporter, luminescence; 0% DMSO, 100% Δ7-dafachronic acid. hit rate 1.4% among 370,000. activation, % at 6.8 µM;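 active = activation above the mean of all tested compounds plus 3 SD, cut at about 5.5% in these data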
# hgDAF12 agonist: agonists of H. glycines DAF-12 nuclear receptor; HEK293 GAL4-hgDAF12 UAS-luciferase reporter, agonist luminescence; normalized to butyrate control; activation, % at 6.8 µM; hit rate 1.8% among 370,000; AID 687014;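 active = activation above a cutoff set at the mean of all screened compounds plus 3 SD, cut at about 10% in these data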
# DAX1 StAR inh: blocks DAX1 repression of SF-1 activated StAR promoter; HEK293T StAR-luciferase reporter, SF-1/DAX-1 repression relief; AID 652010; hit rate 1.1% among 370,000; inhibition, % at 6.8 µM;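 active = inhibition above the mean over all tested compounds plus 3 SD, cut at about 3.6% in these data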;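 note: higher inhibition means more luminescence from relief of DAX-1 repression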
# Ring1 derepress: esBAF inhibition confirmed by Ring1 de-repression; fold change at 33 µM; AID 743176; mouse ESC E14, Ring1 mRNA RT-qPCR fold change; 550 tested, under 10 active; shares compounds with esBAF inh;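 active = Ring1 gene expression raised more than 2-fold over untreated cells in both replicates at either tested dose; inconclusive = only one replicate above 2-fold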;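 note: Ring1 transcript normalised to actin housekeeping signal by TaqMan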
# Fgf4 repress: represses Fgf4 in mouse ESCs, confirming esBAF inhibition. shares compounds with esBAF inh. mouse ESC E14, Fgf4 mRNA qPCR fold change; stronger effect = lower value. Fgf4 expression fold change at 33 µM. hit rate 4% among 550. AID 743177;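 active = Fgf4 expression under 0.8 fold of control in both repeat measurements at one or both tested doses; inconclusive = under 0.8 fold in just a single repeat measurement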;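 note: Fgf4 transcript normalised to actin in duplex TaqMan qPCR; cells exposed to compound for 24 h before lysis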
# esBAF Bmi1 qPCR: confirmation of esBAF inhibitors: Bmi1 de-repression in mouse ESCs; shares compounds with esBAF inh; mouse ESE14 ES cells, Bmi1 mRNA qPCR fold; stronger effect = higher value; fold change at 33 µM; 550 tested, under 10 active;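 active = Bmi1 expression fold change above 6 at either tested concentration, seen in replicate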;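 note: higher fold means more Bmi1 de-repression and stronger esBAF inhibition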
# A549 tox SP: kills or reduces viability of A549 cells; shares compounds with esBAF inh; A549 cytotoxicity, plate reader; cell viability change % (negative = cytotoxic), % at 25 µM, hits read low; 550 tested, under 10 active; AID 743188; call rule not given here
# HepG2 cytotox SP: kills or reduces viability of HepG2 cells | shares compounds with esBAF inh | HepG2 cytotoxicity, plate reader; stronger effect = lower value | activity change, negative = inhibition, % at 25 µM | hit rate 4% among 550; in the data active = activity change below about -50%
# HEK293 cytotox SP: kills or reduces viability of HEK293 cells | shares compounds with esBAF inh | HEK293 cytotoxicity, plate reader | activity change, negative = inhibition, % at 25 µM, hits read low | hit rate 3% among 550; in the data active = activity change below about -38%, passing the limit was not always enough
# Hits are given with their value; – = inactive; ? = inconclusive; · = no result given. Rows were chosen to be rich in hits. Some 4.2% of all compounds tested hit in one or more screens of this group.
SMILES,Wnt act,esBAF inh,ssDAF-12 act,hcDAF12 agonist,hgDAF12 agonist,DAX1 StAR inh,Ring1 derepress,Fgf4 repress,esBAF Bmi1 qPCR,A549 tox SP,HepG2 cytotox SP,HEK293 cytotox SP
CO[C@H]1CN(C)C(=O)c2ccc(NC(=O)NC(C)C)cc2OC[C@@H](C)N(C(=O)C2CCC2)C[C@@H]1C,·,–,·,·,·,·,·,·,·,·,·,·
CCCC1CCC(c2nc(-c3cccnc3)no2)CC1 (configuration not stated),·,60,–,–,–,–,–,?,–,–,–,–
Clc1ccc(C=NN2CCCCCC2)cc1,?,82,–,–,–,–,–,–,–,–,–,–
Fc1ccc2nc(-c3ccccc3)ccc2c1,–,60,–,–,–,–,–,–,–,–,-58,–
O=CNc1ccc2c(c1)Cc1cc([N+](=O)[O-])ccc1-2,–,–,–,–,–,–,·,·,·,·,·,·
COCCNC(=O)C[C@@H]1C[C@@H]2c3cc(NC(=O)c4cccnc4)ccc3O[C@@H]2[C@H](CO)O1,·,–,·,·,·,·,·,·,·,·,·,·
O=C(CCn1c(=O)[nH]c2ccsc2c1=O)NCCc1ccc(Cl)cc1,–,–,–,–,–,–,·,·,·,·,·,·
Cc1noc(C)c1S(=O)(=O)N(C)C[C@@H]1Oc2ccc(NS(=O)(=O)c3ccc(F)cc3)cc2C(=O)N([C@H](C)CO)C[C@@H]1C,·,–,·,·,·,·,·,·,·,·,·,·
Cc1cc(C)cc(N(CC(=O)Nc2ccc(-c3nc4ccc(C)cc4s3)cc2)S(C)(=O)=O)c1,39,47,–,–,–,–,–,–,–,–,–,–
CC(=O)Nc1ccc(NC(=O)c2cc(-c3ccc(C)cc3O)n[nH]2)cc1,–,–,–,–,–,–,·,·,·,·,·,·
C[C@@H]1CN([C@H](C)CO)C(=O)c2cc(NC(=O)NC3CCCCC3)ccc2O[C@@H](C)CCCCO[C@@H]1CN(C)C(=O)NC1CCCCC1,·,–,·,·,·,·,·,·,·,·,·,·
NS(=O)(=O)c1ccc(NC(=O)c2ccc(OCC3CCCO3)cc2)cc1 (configuration not stated),–,–,–,–,–,–,·,·,·,·,·,·
CC(C)(C)C(=O)N1CCN(c2nc3ccc(Br)cc3s2)CC1,–,93,–,–,–,–,–,–,–,–,–,–
Cc1ccc(S(=O)(=O)Nc2ccc3c(c2)C(=O)N(C)[C@H]2CC[C@H](CC(=O)O)O[C@@H]2CO3)cc1,·,–,·,·,·,·,·,·,·,·,·,·
COC(=O)c1ccc2[nH]c(C(C)(C)O)c(C)c2c1,–,57,–,–,–,–,–,–,–,–,–,–
CNc1cncc(-c2cccc(OC)c2F)n1,–,63,–,–,–,4.2,–,?,–,–,–,–
CCCC(=O)N1CCN(c2nc3ccc(Br)cc3s2)CC1,–,66,–,–,–,–,–,–,–,–,–,–
CC(=O)Nc1ccc(-c2nc3c(C)cccc3[nH]2)cc1,48,60,–,–,–,–,–,–,–,–,–,–
CC(C)(C)c1nc(SCC(=O)c2ccccc2)c2ccccc2n1,–,·,–,–,–,–,·,·,·,·,·,·
CCCc1cn(CC[C@@H]2CC[C@@H](NS(=O)(=O)c3ccccc3Cl)[C@H](CO)O2)nn1,·,–,·,·,·,·,·,·,·,·,·,·
O=C1NC(=Nc2ccccc2)S/C1=C\c1cccn1-c1ccccc1,·,67,–,–,–,–,2.6,0.44,11,–,–,–
Cc1ccc2nc(SCC(=O)c3cc(C)n(C)c3C)[nH]c2c1,·,·,–,–,–,–,·,·,·,·,·,·
COc1ccc(S(=O)(=O)N(C)C[C@@H]2Oc3ccc(NC(=O)NC(C)C)cc3C(=O)N([C@@H](C)CO)C[C@H]2C)cc1,·,–,·,·,·,·,·,·,·,·,·,·
O=C(CC(=O)c1ccccc1)c1ccccc1,–,86,–,–,11,3.6,–,–,–,–,–,–
C[C@H]1CN([C@@H](C)CO)C(=O)c2cccc(NC(=O)Nc3ccc4c(c3)OCO4)c2O[C@H]1CN(C)S(=O)(=O)c1cn(C)cn1,·,–,·,·,·,·,·,·,·,·,·,·
SMILES,Wnt act,esBAF inh,ssDAF-12 act,hcDAF12 agonist,hgDAF12 agonist,DAX1 StAR inh,Ring1 derepress,Fgf4 repress,esBAF Bmi1 qPCR,A549 tox SP,HepG2 cytotox SP,HEK293 cytotox SP
C[C@H](CO)N1C[C@H](C)[C@@H](CN(C)C)Oc2ccc(NC(=O)Nc3ccc(C(F)(F)F)cc3)cc2CC1=O,·,–,·,·,·,·,·,·,·,·,·,·
O=C(NC1CCCC1)c1cc(-c2ccc(Cl)c(Cl)c2)on1,–,64,–,–,–,–,–,–,–,–,–,–
CC(=Nc1ccccc1O)c1sc2ccccc2c1O,86,83,–,–,13,–,–,–,–,–,–,–
CS(=O)(=O)c1cccc(-c2csc(N3CCC(C(N)=O)CC3)n2)c1,–,68,–,–,–,–,–,–,–,–,–,–
CC(C)c1ccc(CNc2ncc(Br)cn2)cc1,–,73,–,–,–,–,–,–,–,–,-63,–
Clc1ccc(-c2nnc(-c3cccc4ccccc34)o2)cc1,39,71,–,–,–,–,–,–,–,–,–,–
COc1ccc2oc3cc(Cl)ccc3c(=O)c2c1,–,80,–,–,–,–,–,?,–,–,–,–
c1ccc(-c2cnnc(N3CCCCC3)n2)cc1,–,55,–,–,–,–,–,–,–,–,–,–
Cc1cc(C(=O)Nc2cccc([N+](=O)[O-])c2C)cs1,–,–,–,–,–,–,·,·,·,·,·,·
C[C@@H]1CCCCO[C@@H](CN(C)C)[C@@H](C)CN([C@@H](C)CO)C(=O)c2cc(NS(=O)(=O)c3ccccc3)ccc2O1,·,–,·,·,·,·,·,·,·,·,·,·
Nc1nc(SCc2ccccc2)cc(SCc2ccccc2)n1,39,65,–,–,12,–,–,–,–,–,–,–
COc1cccc2sc(NC(=O)c3ccc(Br)s3)nc12,·,68,–,–,–,–,–,–,–,–,–,–
N#Cc1ccc(C=NN2CCCCCC2)cc1,48,69,–,–,–,3.8,–,?,–,–,–,–
CC1(C)Cc2c(c(N3CCCC3)nc3sc(C(=O)Nc4ccccc4)c(N)c23)CO1,–,59,–,–,–,–,–,–,–,–,–,–
CC(=O)c1cccc(OCc2cc(C(=O)NCCC3=CCCCC3)no2)c1,?,83,–,–,–,–,–,–,–,–,–,–
CCNC(=S)Nc1cccc(NC(=O)c2ccccc2O)c1,–,–,–,–,–,–,·,·,·,·,·,·
COc1cc2ccccc2cc1C(=O)OCC(=O)N1CCOCC1,·,–,–,–,–,–,·,·,·,·,·,·

# Source: PubChem BioAssay (several laboratories)
